# Reference: the supplement of paper PMC8728848
# This is one part of a sample in which the strongest signals are shown more often than they occur.
# B1: GS13455A-bfa-343-25-343 (Bacteroides fragilis) (protein)
# chain: KDEIQIVDQDTSWQMDNKYIEEDIREQLGIDPFTDLVYLGYYGNPYTQLEAINDLVNTTLVGKNELSFKVKVTKPYKEDIKVNLMKEDKLVTDFPEMAEGIPLFPSENCTFEGGVLKAGELETTVKLTLKDVEKLNNLSGYVMAIKLTMEGSHEHLAIARTRSSYFVKLNLSIRLDNIDSSNKKIEGKGFNKEISFKSDIRPDKLGSLNDGNFTANNWYTSNANNYLTIILPEKQSLKGFRLDTNTSPSGSYMLKSCRVMVETPDGNWVNHGVFDRKSMDGIAYISFKKPVECTKVRFENMMAFNGRFSVDVNEVTAFR
# B2: GS14009A-pdi-495-27-495 (Parabacteroides distasonis) (protein)
# chain: FEEVNTDPDSPTDVPTTNLLAYSLYYTSYRLYDRWFAMDEPMTFCGYASKMTYIDESRYNFRTGVQDTNWEYLYRILNNLKDIEKRATFNETPNMLNVSKVMQVHLMQVATDRWRDVPYTDAAKMTDGILQPKYDKQEDIYPGLLATLKEAADGFADGGSDDLGEGDLLFGGDIEKWQRYCNSMRLRLAMRISEVSPALAKETVEEVMGNPTKYPIMESNDDNAFFWWIGTDPNYYEPMADGYRTRKTEYCAADVIVDHMNTREDPRRSSYFQPTKESVEAGEPKYVGYTIGAKANAVASKYSIWGARFFTDLAGFSPYMRVAEPWFCVAEASMLGWNTGISAEDAYNKAVTYSMEENSVSAEDIADYLANAGKFTNDKKQIYYEEWVAMFKQGMEGWSLYRRTGVPDNLYPAPGRPANYSNHNVPPFRSPYPDKERNLNNANCAPFDAEVVDNLWGKQMWWDTRTGVH
# What was measured:
# Test in all cases: glycan array binding signal (z-score within array); higher = stronger binding
# Settings in all cases: glycan notation: IUPAC condensed, linker removed
# [1] = target: Fuc(a1-2)Gal(b1-3)GlcNAc(b1-2)Man(a1-3)[Fuc(a1-2)Gal(b1-3)GlcNAc(b1-2)Man(a1-6)]Man(b1-4)GlcNAc(b1-4)GlcNAc
# Method in brief: (§1)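 The Consortium for Functional Glycomics database supplied 3228 glycan arrays, of which those lacking an available protein sequence were dropped. The binding signal, a within-array Z-score, was averaged across arrays of the same protein sequence and across linkers. Negative scores can be read as non-binding.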
# [2] = target: Fuc(a1-2)Gal(b1-4)[Fuc(a1-3)]GlcNAc(b1-3)[Neu5Ac(a2-6)Gal(b1-4)GlcNAc(b1-6)]Gal(b1-4)Glc
# Method in brief: as §1
# [3] = target: Fuc(a1-2)Gal6S(b1-4)Glc6S
# Method in brief: as §1
# [4] = target: Fuc(a1-2)[Gal(a1-3)]Gal(b1-3)GlcNAc(b1-2)Man(a1-3)[Fuc(a1-2)[Gal(a1-3)]Gal(b1-3)GlcNAc(b1-2)Man(a1-6)]Man(b1-4)GlcNAc(b1-4)GlcNAc
# Method in brief: as §1
# [5] = target: Fuc(a1-2)[GalNAc(a1-3)]Gal(b1-3)GlcNAc(b1-3)GalNAc
# Method in brief: as §1
# [6] = target: Fuc(a1-2)[GalNAc(a1-3)]Gal(b1-4)GlcNAc(b1-2)Man(a1-3)[Fuc(a1-2)[GalNAc(a1-3)]Gal(b1-4)GlcNAc(b1-2)Man(a1-6)]Man(b1-4)GlcNAc(b1-4)[Fuc(a1-6)]GlcNAc
# Method in brief: as §1
# Fuc(a1-4)GlcNAc = target: Fuc(a1-4)GlcNAc
# Method in brief: as §1
# [7] = target: Gal(a1-3)Gal(b1-3)GlcNAc(b1-2)Man(a1-3)[Gal(a1-3)Gal(b1-3)GlcNAc(b1-2)Man(a1-6)]Man(b1-4)GlcNAc(b1-4)GlcNAc
# Method in brief: as §1
# [8] = target: Gal(a1-3)[Gal(a1-4)]Gal(b1-4)GlcNAc
# Method in brief: as §1
# [9] = target: Gal(b1-3)GalNAc(a1-3)[Fuc(a1-2)]Gal(b1-4)Glc
# Method in brief: as §1
# [10] = target: Gal(b1-3)GalNAc(b1-4)[Neu5Ac(a2-3)]Gal(b1-4)Glc
# Method in brief: as §1
# [11] = target: Gal(b1-3)GlcNAc(b1-3)Gal(b1-4)[Fuc(a1-3)]GlcNAc(b1-6)[Gal(b1-3)GlcNAc(b1-3)]Gal(b1-4)Glc
# Method in brief: as §1
# [12] = target: Gal(b1-4)GalNAc(a1-3)[Fuc(a1-2)]Gal(b1-4)GlcNAc
# Method in brief: as §1
# [13] = target: Gal(b1-4)GlcNAc(b1-2)[Gal(b1-4)GlcNAc(b1-6)]Man(a1-6)[Gal(b1-4)GlcNAc(b1-2)Man(a1-3)]Man(b1-4)GlcNAc(b1-4)GlcNAc
# Method in brief: as §1
# [14] = target: Gal(b1-4)GlcNAc(b1-2)[Gal(b1-4)GlcNAc(b1-6)]Man(a1-6)[GlcNAc(b1-4)][Gal(b1-4)GlcNAc(b1-2)[Gal(b1-4)GlcNAc(b1-4)]Man(a1-3)]Man(b1-4)GlcNAc(b1-4)[Fuc(a1-6)]GlcNAc
# Method in brief: as §1
# [15] = target: Gal(b1-4)GlcNAc(b1-3)Gal(b1-3)GalNAc
# Method in brief: as §1
# [16] = target: Gal(b1-4)GlcNAc(b1-3)Gal(b1-4)GlcNAc(b1-3)Gal(b1-4)GlcNAc(b1-3)Gal(b1-4)GlcNAc(b1-2)[Gal(b1-4)GlcNAc(b1-3)Gal(b1-4)GlcNAc(b1-3)Gal(b1-4)GlcNAc(b1-3)Gal(b1-4)GlcNAc(b1-6)]Man(a1-6)[Gal(b1-4)GlcNAc(b1-3)Gal(b1-4)GlcNAc(b1-3)Gal(b1-4)GlcNAc(b1-3)Gal(b1-4)GlcNAc(b1-2)Man(a1-3)]Man(b1-4)GlcNAc(b1-4)[Fuc(a1-6)]GlcNAc
# Method in brief: as §1
# [17] = target: Gal(b1-4)GlcNAc(b1-3)Gal(b1-4)GlcNAc(b1-3)GalNAc
# Method in brief: as §1
# Gal3S(b1-4)Glc = target: Gal3S(b1-4)Glc
# Method in brief: as §1
# [18] = target: Gal3S(b1-4)[Fuc(a1-3)]Glc6S
# Method in brief: as §1
# Gal3S6S(b1-4)GlcNAc6S = target: Gal3S6S(b1-4)GlcNAc6S
# Method in brief: as §1
# Gal4S6S(b1-4)GlcNAc = target: Gal4S6S(b1-4)GlcNAc
# Method in brief: as §1
# Gal6P(b1-4)GlcNAc = target: Gal6P(b1-4)GlcNAc
# Method in brief: as §1
# Gal6S(b1-3)GlcNAc = target: Gal6S(b1-3)GlcNAc
# Method in brief: as §1
# [19] = target: GalNAc(b1-3)Gal(a1-4)Gal(b1-4)GlcNAc
# Method in brief: as §1
# GalNAc(b1-4)GlcNAc = target: GalNAc(b1-4)GlcNAc
# Method in brief: as §1
# [20] = target: GalNAc(b1-4)GlcNAc(b1-2)Man(a1-3)[GalNAc(b1-4)GlcNAc(b1-2)Man(a1-6)]Man(b1-4)GlcNAc(b1-4)GlcNAc
# Method in brief: as §1
# GalNAc3S(b1-4)GlcNAc = target: GalNAc3S(b1-4)GlcNAc
# Method in brief: as §1
# [21] = target: Glc(a1-6)Glc(a1-6)Glc(a1-6)Glc
# Method in brief: as §1
# [22] = target: GlcNAc(a1-4)Gal(b1-4)GlcNAc(b1-3)Gal(b1-4)Glc
# Method in brief: as §1
# [23] = target: GlcNAc(b1-3)Gal(b1-4)GlcNAc(b1-3)Gal(b1-4)GlcNAc(b1-2)[GlcNAc(b1-3)Gal(b1-4)GlcNAc(b1-3)Gal(b1-4)GlcNAc(b1-6)]Man(a1-6)[GlcNAc(b1-3)Gal(b1-4)GlcNAc(b1-3)Gal(b1-4)GlcNAc(b1-2)Man(a1-3)]Man(b1-4)GlcNAc(b1-4)[Fuc(a1-6)]GlcNAc
# Method in brief: as §1
# [24] = target: GlcNAc(b1-3)Gal(b1-4)GlcNAc(b1-6)[GlcNAc(b1-3)Gal(b1-3)]GalNAc
# Method in brief: as §1
# GlcNAc(b1-6)GalNAc = target: GlcNAc(b1-6)GalNAc
# Method in brief: as §1
# Kdn(a2-3)Gal(b1-4)GlcNAc = target: Kdn(a2-3)Gal(b1-4)GlcNAc
# Method in brief: as §1
# [25] = target: Neu5Ac(a2-3)Gal(b1-3)GalNAc(b1-4)[Neu5Ac(a2-8)Neu5Ac(a2-3)]Gal(b1-4)Glc
# Method in brief: as §1
# [26] = target: Neu5Ac(a2-3)Gal(b1-3)[GlcNAc(b1-6)]GalNAc
# Method in brief: as §1
# [27] = target: Neu5Ac(a2-3)Gal(b1-4)GlcNAc(b1-2)[Neu5Ac(a2-3)Gal(b1-4)GlcNAc(b1-4)]Man(a1-3)[GlcNAc(b1-4)][Neu5Ac(a2-3)Gal(b1-4)GlcNAc(b1-4)Man(a1-6)]Man(b1-4)GlcNAc(b1-4)GlcNAc
# Method in brief: as §1
# [28] = target: Neu5Ac(a2-3)Gal(b1-4)GlcNAc(b1-3)Gal(b1-4)GlcNAc(b1-3)Gal(b1-4)GlcNAc(b1-2)Man(a1-3)[Neu5Ac(a2-3)Gal(b1-4)GlcNAc(b1-3)Gal(b1-4)GlcNAc(b1-3)Gal(b1-4)GlcNAc(b1-2)Man(a1-6)]GalNAc
# Method in brief: as §1
# [29] = target: Neu5Ac(a2-3)Gal(b1-4)GlcNAc(b1-6)GalNAc
# Method in brief: as §1
# [30] = target: Neu5Ac(a2-3)Gal(b1-4)[Fuc(a1-3)]GlcNAc
# Method in brief: as §1
# [31] = target: Neu5Ac(a2-3)Gal6S(b1-4)GlcNAc
# Method in brief: as §1
# [32] = target: Neu5Ac(a2-3)[GalNAc(b1-4)]Gal(b1-4)Glc
# Method in brief: as §1
# [33] = target: Neu5Ac(a2-6)Gal(b1-4)GlcNAc(b1-2)Man(a1-3)[Man(a1-6)]Man(b1-4)GlcNAc(b1-4)GlcNAc
# Method in brief: as §1
# [34] = target: Neu5Ac(a2-6)Gal(b1-4)GlcNAc(b1-2)Man(a1-3)[Neu5Ac(a2-3)Gal(b1-4)GlcNAc(b1-2)Man(a1-6)]Man(b1-4)GlcNAc(b1-4)GlcNAc
# Method in brief: as §1
# [35] = target: Neu5Ac(a2-6)Gal(b1-4)GlcNAc(b1-3)Gal(b1-4)GlcNAc(b1-3)Gal(b1-4)GlcNAc
# Method in brief: as §1
# [36] = target: Neu5Gc(a2-3)Gal(b1-4)GlcNAc
# Method in brief: as §1
binder,measurement,setting,value
B1,glycan array binding signal (z-score),[1],-0.69
same,glycan array binding signal (z-score),[2],-0.309
same,glycan array binding signal (z-score),[3],0.254
same,glycan array binding signal (z-score),[4],-0.738
same,glycan array binding signal (z-score),[5],2.29
same,glycan array binding signal (z-score),[6],1.46
same,glycan array binding signal (z-score),Fuc(a1-4)GlcNAc,20.2
same,glycan array binding signal (z-score),[7],-0.044
same,glycan array binding signal (z-score),[8],1.91
same,glycan array binding signal (z-score),[9],-0.504
same,glycan array binding signal (z-score),[10],-0.051
same,glycan array binding signal (z-score),[11],-0.016
same,glycan array binding signal (z-score),[12],-0.716
same,glycan array binding signal (z-score),[13],-0.11
same,glycan array binding signal (z-score),[14],-0.04
same,glycan array binding signal (z-score),[15],0.107
same,glycan array binding signal (z-score),[16],0.144
same,glycan array binding signal (z-score),[17],-0.065
same,glycan array binding signal (z-score),Gal3S(b1-4)Glc,1.7
same,glycan array binding signal (z-score),[18],1.38
same,glycan array binding signal (z-score),Gal3S6S(b1-4)GlcNAc6S,1.68
same,glycan array binding signal (z-score),Gal4S6S(b1-4)GlcNAc,0.197
same,glycan array binding signal (z-score),Gal6P(b1-4)GlcNAc,-0.523
same,glycan array binding signal (z-score),Gal6S(b1-3)GlcNAc,-0.365
same,glycan array binding signal (z-score),[19],1.43
same,glycan array binding signal (z-score),GalNAc(b1-4)GlcNAc,-0.125
same,glycan array binding signal (z-score),[20],1.75
same,glycan array binding signal (z-score),GalNAc3S(b1-4)GlcNAc,-0.39
same,glycan array binding signal (z-score),[21],-0.604
same,glycan array binding signal (z-score),[22],0.059
B2,glycan array binding signal (z-score),[23],2.44
same,glycan array binding signal (z-score),[24],0.415
same,glycan array binding signal (z-score),GlcNAc(b1-6)GalNAc,0.174
same,glycan array binding signal (z-score),Kdn(a2-3)Gal(b1-4)GlcNAc,-0.615
same,glycan array binding signal (z-score),[25],-0.25
same,glycan array binding signal (z-score),[26],-0.177
same,glycan array binding signal (z-score),[27],0.12
same,glycan array binding signal (z-score),[28],1.45
same,glycan array binding signal (z-score),[29],-0.512
same,glycan array binding signal (z-score),[30],-0.201
same,glycan array binding signal (z-score),[31],-0.508
same,glycan array binding signal (z-score),[32],-0.129
same,glycan array binding signal (z-score),[33],-0.647
same,glycan array binding signal (z-score),[34],-0.631
same,glycan array binding signal (z-score),[35],-0.311
same,glycan array binding signal (z-score),[36],-0.276
